PubChem BioAssay AID624262 (National Center for Advancing Translational Sciences (NCATS), 2012)
This is one part of the list. Results filed as inconclusive are left out. Values without a mark were called inactive. Calls follow the shape of the dose curve; as a rule, active = well fitted curve in the direction sought with a large enough effect; inconclusive = small, poorly fitted or top-dose-only effect, or another doubt; inactive = no such curve, though single readings can be large or run the other way.

assay: qHTS for Inhibitors of Glutaminase (GLS): Hit Confirmation in HRP Counterscreen; conditions: HRP/glutamate oxidase coupled Amplex Red fluorescence counterscreen; series mostly up to 46.1 µM; activity change, negative = inhibition: at the top concentration
Text: Glutaminase (GLS) catalyzes the hydrolysis of glutamine into glutamate and ammonia. It plays a critical role in glutaminolysis, which is an important energy source for proliferating cells. It was shown that c-Myc, an oncogenic transcription factor known to regulate microRNAs and to stimulate cell proliferation, increases glutamine metabolism by stimulating the expression of GLS via direct suppression of miR23a and miR23b. […] GLS is also thought to play a pathogenic role on HAD using a human HIV-1 infected macrophage system. […] GLS inhibition limits glutamate release and provides neuroprotection against HIV-1 infected macrophages. […] The overall goal of this project is to identify small molecule inhibitors of GLS through quantitative high throughput screening (qHTS) of the MLSMR. A validated potent and selective inhibitor can be used as a tool molecule to further study the pharmacology of its target as well as explore its potential therapeutic application in cancer and inflammatory neurological disorders, such as HIV1-associated dementia (HAD) and multiple sclerosis. […]
3 uL of buffer are dispensed into black 1536-well plates and then 23 nL of compounds are transferred into the wells using a pin tool. […] The plate is quickly centrifuged before an initial read on the ViewLux is obtained. After a 30 min incubation at RT the plate is once again read on the ViewLux.

Structure (SMILES)	activity change, negative = inhibition [%]
CCN1C(=O)c2cccc3c(S(=O)(=O)Nc4ccccc4O)ccc1c23	-2.22
COc1cc(OC)c(S(=O)(=O)Nc2ccccc2C(=O)O)cc1S(=O)(=O)Nc1ccccc1C(=O)O	-3.19
